# High-throughput results: PubChem, National Center for Advancing Translational Sciences (NCATS)
# Only some compounds are listed: those with a hit (about 3.7% of all), similar ones and a draw of the others.
# DRD3 antagonist – D3 dopamine receptor (human) antagonism; P35462; max response, negative = inhibition, %; D3R cells, DiscoveRx beta-arrestin luminescence, antagonist mode; hits give low values; 360,000 tested, 2.5% active; in the data active = max response below about -50%; inconclusive = no clear call, values can overlap the other calls; note: % is set by controls: 0 for no effect and ±100 for the full control effect
#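 Cells expressing the human receptor were seeded at 1500 cells/well, incubated overnight at 37 degrees C in 5% CO2, then exposed to library compounds with dopamine controls for 90 minutes at 37 degrees C before luminescent detection.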
# RGS4 inhibitor – human RGS4 inhibition. P49798. Transcreener GDP fluorescence polarization, RGS4-accelerated GTP hydrolysis. Potency, µM (top dose mostly 114 µM), inactives show at the top dose activity change, negative = inhibition, hits mostly inhibitors. 390,000 tested, 0.039% active; note: potency is the fitted concentration of half-maximal effect; % is set by controls: 0 for no effect and ±100 for the full control effect; nearly all actives have a fitted effect of over 75% in size
#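 MLSMR compounds (23 nl, pin-transferred) preincubated 10 min at room temperature with a 500nM (2x) first reagent, then RGS4 at 900nM (2x) plus Transcreener GDP mix added; fluorescence polarization (620/688 nm) read before and after 90 min at 30 °C.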
# D3 ag – D3 dopamine receptor (human) agonism; D3R DiscoveRx beta-arrestin cells, luminescence, 90 min; max activation, %; 410,000 tested, 0.58% active; AID 652048; in the data active = max activation above about 30%; note: 0% is about no effect
#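 Agonist mode: compounds and dopamine controls were applied to plated cells for 90 min at 37 degrees C after an overnight attachment at 1500 cells/well. Luminescent read-out followed 30 - 60 minutes at room temperature with DiscoveRx detection reagent.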
# BRCA1 expr up – increases BRCA1 expression. MCF7-BRCA1-FFLuc reporter, luminescence, 48 h; response scale: scaled: vehicle 0%, 10 µM genistein 100%. Potency, µM (titrated, usually from 46.1 µM), for inactives: top-dose activation, usual class: activators. 380,000 tested, 1.1% active; note: potency is the fitted concentration of half-maximal effect; nearly all actives have a fitted effect of over 80% in size
#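 First, MCF7-BRCA1-FFLuc cells (2000/well) attach for 2 h; next, compounds are pin-added and incubated 48 h at 37 °C; finally, luciferase reagent is added and luminescence read after 15 min.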
# PTHR1 agonist – PTHR1 (human) receptor agonism | AID 743266 | HEK293 GP2 PTHR1 cells, GloSensor cAMP luminescence, 1 h | Potency, µM (series often up to 115 µM), inactives show at the top dose activation, hits mostly activators | Q03431 | 410,000 tested, 0.075% active; note: potency is the fitted concentration of half-maximal effect; nearly all actives have a fitted effect of over 55% in size
# Target sequence (Q03431 whole entry, looked up): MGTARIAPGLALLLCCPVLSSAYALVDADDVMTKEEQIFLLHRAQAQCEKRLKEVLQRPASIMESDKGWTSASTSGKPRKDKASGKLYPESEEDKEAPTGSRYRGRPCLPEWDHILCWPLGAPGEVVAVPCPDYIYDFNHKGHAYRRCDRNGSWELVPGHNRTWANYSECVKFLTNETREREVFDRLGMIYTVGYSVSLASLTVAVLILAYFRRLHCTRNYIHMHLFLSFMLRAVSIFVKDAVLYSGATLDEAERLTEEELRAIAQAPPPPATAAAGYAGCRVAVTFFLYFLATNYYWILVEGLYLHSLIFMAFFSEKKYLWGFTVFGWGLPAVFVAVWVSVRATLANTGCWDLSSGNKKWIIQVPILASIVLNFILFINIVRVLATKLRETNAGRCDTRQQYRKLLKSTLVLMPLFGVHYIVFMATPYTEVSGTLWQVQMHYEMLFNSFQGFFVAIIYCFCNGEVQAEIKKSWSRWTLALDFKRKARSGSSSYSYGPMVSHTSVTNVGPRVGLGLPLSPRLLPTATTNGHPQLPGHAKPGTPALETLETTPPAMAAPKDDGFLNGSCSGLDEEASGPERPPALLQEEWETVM
#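 HEK-293-derived GP2 cells expressing PTHR1 and a GloSensor cAMP reporter, 3,000/well, plated overnight, given luciferin plus IBMX (each 0.5 mM as added) for 1 h at 37 °C, then compound for 1 h at 37 °C. Luminescence was read after 15 min at room temperature.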
# B2AR arrestin – agonists driving beta-arrestin recruitment to human beta2-adrenergic receptor. P07550. beta-arrestin recruitment to beta2AR, cell-based reporter. Potency, µM (doses to about 46.1 µM), without a hit: top-dose activation, hits mostly activators. 330,000 tested, 0.02% active. AID 492947;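 note: potency is the fitted concentration of half-maximal effect; 0% = DMSO controls and full agonism = EC100 isoproterenol or metaproterenol; nearly all actives have a fitted effect of over 65% in size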
# An asterisk follows results filed as active; i = inactive; ? = inconclusive; · = not tested or not shown; [ ] = dose if it differs, or a comment. Unless noted, calls come from the whole dose curve; as a rule, active = well fitted curve in the direction sought with a large enough effect; inconclusive = small, poorly fitted or top-dose-only effect, or another doubt; inactive = no such curve, though single readings can be large; an effect the other way counts as inactive or inconclusive.
SMILES,DRD3 antagonist,RGS4 inhibitor,D3 ag,BRCA1 expr up,PTHR1 agonist,B2AR arrestin
CC(C)c1nnc(NC(=O)c2nc(S(=O)(=O)Cc3ccc(F)cc3)ncc2Cl)s1,-61*,-45%,-22,-31%,-21%,0%
COc1cccc(-n2ccn(CC(=O)Nc3ccccc3F)c(=O)c2=O)c1,·,1%,2,·,i,·
O=C(COC(=O)C1CC(=O)N(C2CCCCC2)C1)c1ccc(F)cc1 (stereo unspecified),-58*,-14%,-7,4%,-12%,0%
Cc1occc1C(=O)Nc1ccc2c(c1)OCO2,16,8%,-5,3.2µM*,-2%[57.5 µM],0%
O=[N+]([O-])c1ccc(CN2CCN(Cc3c[nH]c4ccccc34)CC2)cc1,?,-15%,-23,-9%,i,0%
CCOc1ccc(N2CC(C(=O)NC3=NCCS3)CC2=O)cc1 (stereo unspecified),-22,18%,-2,-5%,-19%,-1%
CCN(CCC(=O)Nc1cc([N+](=O)[O-])ccc1OC)Cc1ccccc1,-81*,8%,-25,-20%,-11%,0%
C=CCOc1ccccc1CN1CCC(Cc2ccccc2)CC1,-52*,-1%,-10,-20%,i,0%
Cc1oc2c(c1C(=O)NCc1cccnc1)C(=O)c1ccccc1C2=O,-72*,2%,-7,-41%,-14%,-1%
COc1cccc(CNC(=O)C2CCN(S(=O)(=O)c3c(C)noc3/C=C/c3cccs3)CC2)c1,·,8%,-11,·,i,·
O=C1N(c2ccccc2)C(c2ccccc2)C12CCCCC2 (stereo unspecified),13,-22%,-1,1%,i,0%
CCOC(=O)c1ccc(Nc2ncnc3nc[nH]c23)cc1,-7,9%,0,6.3µM*,i,0%
CCc1nnc(NS(=O)(=O)c2ccc(NC(=O)c3ccc([N+](=O)[O-])s3)cc2)s1,-22,·,-5,-42%,i,·
COc1ccc(-c2nc(C#N)c(NCCN(C)C)o2)cc1,-61*,6%,-8,5%,i,·
COc1ccc(C(NC(=O)C2CCN(Cc3ccc(Oc4ccccc4)cc3)CC2)c2ccccn2)cc1 (stereo unspecified),-55*,·,-26,-16%,i,·
CCN(CC)CC#CCC(O)(c1ccccc1)c1ccccc1,-79*,21%,-19,-17%,-17%,0%
Cn1c(Oc2ccncc2)nc2cc(-c3ccsc3)sc2c1=O,-12,·,-9,-3%,-9%,·
Cc1ccc(C)c(S(=O)(=O)NC(C)C(=O)Nc2ccc(-c3nc4ccccc4s3)cc2)c1 (stereo unspecified),44,-19%,51*,33%,-12%,-1%
CCCCNC(=O)C1c2ccccc2OCC(=O)N1Cc1cccnc1 (stereo unspecified),0,·,1,-4%,-3%,·
COc1cc(N2CCCC2)c(OC)cc1/C=C(/C#N)c1ccc(F)cc1,-23,-37%,4,-29%,-8%[57.5 µM],-1%
COc1ccc(S(=O)(=O)NCCS(=O)(=O)N2CCN(c3ccccc3)CC2)cc1OC,·,-20%,-16,·,-7%,·
COc1cc2c(cc1OC)C(c1cc(Br)ccc1F)N(C(=O)CCl)CC2 (stereo unspecified),-87*,-24%,-2,-87%,-59%,0%
O=[N+]([O-])c1cccc(-c2nc3ccc([N+](=O)[O-])cc3[nH]2)c1,-12,-100%[56.9 µM],-6,5µM*,-47%,0%
COc1ccc2c(c1)c(CC(=O)OCC(=O)O)c(C)n2C(=O)c1ccc(Cl)cc1,-54*,-16%,-2,-13%,i,-1%
COc1ccccc1N1CCN(C(=O)CNC(=O)c2cn(-c3ccccc3OC)c(=O)c3ccccc23)CC1,9,-26%,-1,65%,i,0%
SMILES,DRD3 antagonist,RGS4 inhibitor,D3 ag,BRCA1 expr up,PTHR1 agonist,B2AR arrestin
Fc1ccccc1COc1ccc(C(=S)N2CCCC2)cc1,-7,18%,-3,11µM*,-21%,0%
COC(=O)c1c(-c2ccc(Cl)cc2)noc1N1CCN(c2ccc(C)cc2C)CC1,·,-6%,21,·,-48%,·
CC(C)C[C@H]1CNC(=S)N1C[C@H]1CCCN1C[C@H](Cc1ccc(O)cc1)N1C[C@H](CC(C)C)N(CC2CCCCCC2)C1=S,-65*,·,-9,-58%,-17%,·
O=C(NCCN1CCC(n2c(=O)[nH]c3ccccc32)CC1)c1ccc(F)c(F)c1,-93*,·,-12,7%,-29%,·
O=C(O)c1ccc2noc(-c3ccccc3)c2c1,-25,0%,2,4µM*,i,0%
Cc1occc1C(=O)N/N=C/c1cccs1,-10,-4%,-12,13µM*,-17%[57.5 µM],0%
COc1ccc(N2CCN(C(CNC(=O)CC(C)C)c3ccc4c(c3)OCO4)CC2)cc1 (stereo unspecified),·,-18%,-20,·,-13%,·
CCN1CCN(C(=O)Nc2cc(Cl)ccc2OC)CC1,-26,-11%,-26,1%,-13%,0%
O=C1CCCCC1c1cccc2ccccc12 (stereo unspecified),0,16%,-1,4%,i,0%
Cc1ccc(C)c(N(CC(=O)NC(C)(C)C)C(=O)CNC(=O)c2cccs2)c1,-10,0%,8,-3%,i,0%
CN(C)S(=O)(=O)c1cccc(C(=O)NCCNC(=O)c2cccc(S(=O)(=O)N(C)C)c2)c1,-5,0%,0,3%,-8%,0%
COc1ccccc1CNC(=O)C1CCN(Cc2cc3ccccc3n2Cc2cccc(C)c2)CC1,·,16%,-15,·,-36%,·
CC1(C)N=C(N)N=C(N)N1c1ccc(OCC(=O)Nc2ccccc2)c(Cl)c1,-62*,·,-6,-45%,i,·
O=C(NCCSc1ccccc1)c1cccnc1,10,13%,-3,14µM*,-8%[57.5 µM],-1%
CC(Nc1cccc2ccccc12)C(=O)N/N=C/c1ccc([N+](=O)[O-])cc1 (stereo unspecified),-18,-14%,9,-26%,i,-1%
Cc1ccc(C)c(OCCOCCN2CCOCC2)c1,-56*,4%,-18,-2%,5%[57.5 µM],0%
CCCCN(C)C(=O)c1nc2ccccn2c1CNCCCn1ncc2ccccc21,-77*,23%[11.4 µM],-14,-4%,i,0%
CC(=O)Nc1ccc(NC(=O)Cc2ccc(S(=O)(=O)N3CCCCC3)cc2)cc1,25,-30%,-5,-17%,-13%,-1%
CCOC(=O)CN(C(=O)CSc1nnc2c(n1)[nH]c1ccccc12)c1ccccc1,-73*,-25%,1,-28%,-9%,0%
O=C(NC(c1ccccc1)c1ccsc1)C1CCN(Cc2ccc(Oc3ccccc3)cc2)CC1 (stereo unspecified),-100*,·,-19,-15%,-9%,·
O=C(Cc1c(Cl)cccc1Cl)N1CCN(S(=O)(=O)c2cccs2)CC1,7,-14%,3,-14%,-43%,0%
COc1ccc(-c2cc(C(=O)Nc3c(C(=O)c4ccc(C)c(F)c4)oc4ccccc34)no2)cc1,·,-9%,-16,·,17%,·
